This experiment relates to LEGO organoid PT (PTEN-/-; TP53-/-). As to the kind of experiment: bioluminescence (viable cell) signal fold change after vs before treatment, normalised to DMSO (ratio); higher = more tumour cell growth / less inhibition. As to conditions: 10 µM; treatment time 6 days. The method, then: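 Luc2-labelled iPSC-derived glioblastoma-like organoids (LEGOs, genotypes PT = PTEN-/-;TP53-/-, PTCC = plus CDKN2A/B-/-, PTN = plus NF1-/-) were treated with 10 uM drug for 6 days (applied every other day) at 37 C. Bioluminescence imaging was done before treatment and 2 days after the last dose. BLI signals were normalised to the DMSO control on the same day and then to the pre-treatment signal (N=3).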
In the case of `CCC1(C)CC(=O)NC1=O` (stereo not given) [Ethosuximide], the bioluminescence was 0.871.
On to `CC(=O)Nc1nnc(S(N)(=O)=O)s1` [Acetazolamide], for which the bioluminescence came to 1.6.
Regarding `Cc1nc2n(c(=O)c1CCN1CCC(c3noc4cc(F)ccc34)CC1)CCCC2` [Risperidal], the bioluminescence stood at 1.57.
The result for `CCCN(CCc1cccs1)[C@H]1CCc2c(O)cccc2C1` [Rotigotine] reads 0.925.
The result for `CCc1cc(C(N)=S)ccn1` [Ethinamide] reads 2.05; that for `CN(C)CCCN1c2ccccc2CCc2ccccc21.Cl` [Imipramine hydrochloride], 0.921.
`CCCC(CCC)C(=O)O` [Valproic Acid]: the bioluminescence amounted to 1.01.
The figure for `CN1[C@@H]2CCC[C@H]1C[C@@H](NC(=O)c1nn(C)c3ccccc13)C2.Cl` [Granisetron hydrochloride] is 0.715; for `CCC(=O)NCC[C@@H]1CCc2ccc3c(c21)CCO3` [Ramelteon] it is 0.961; for `CS(=O)(=O)c1ccc(C2=C(c3ccccc3)C(=O)OC2)cc1` [Rofecoxib] it is 1.25.
`C=C/C=C/C[C@@H](C)[C@@H](O)[C@H]1C(=O)N[C@@H](CC)C(=O)N(C)CC(=O)N(C)[C@@H](CC(C)C)C(=O)N[C@@H](C(C)C)C(=O)N(C)[C@@H](CC(C)C)C(=O)N[C@@H](C)C(=O)N[C@H](C)C(=O)N(C)[C@@H](CC(C)C)C(=O)N(C)[C@@H](CC(C)C)C(=O)N(C)[C@@H](C(C)C)C(=O)N1C` [Voclosporin]: the bioluminescence worked out at 0.414.
Regarding `Cl.O=c1n(CCCN2CCN(c3cccc(Cl)c3)CC2)nc2ccccn12` [Trazodone hydrochloride], the bioluminescence was found to be 1.97.
The figure for `CC(=O)Oc1ccccc1C(=O)O` [Aspirin] is 0.997.
On to `Cc1cccc(N(C)C(=S)Oc2ccc3ccccc3c2)c1` [Tolnaftate], for which the bioluminescence is 1.01.
As to `CC(=O)OCC(=O)[C@@]1(O)[C@H](C)C[C@H]2[C@@H]3CCC4=CC(=O)C=C[C@]4(C)[C@@]3(F)[C@@H](O)C[C@@]21C` [Dexamethason acetate], the bioluminescence worked out at 1.76.
The result for `CC(C)CN(C[C@@H](O)[C@H](Cc1ccccc1)NC(=O)O[C@H]1CCOC1)S(=O)(=O)c1ccc(N)cc1` [Amprenavir] reads 0.802; that for `C[C@]12C=CC(=O)C=C1CC[C@@H]1[C@@H]2C(=O)C[C@@]2(C)[C@H]1CC[C@]2(O)C(=O)CO` [Prednisone], 1.13; that for `Nc1ccn([C@@H]2O[C@H](CO)[C@@H](O)[C@@H]2O)c(=O)n1` [Cytarabine], 1.82.
The figure for `Cl.CN(C)CC\C=C1\c2ccccc2C=Cc2ccccc12` [Cyclobenzaprine hydrochloride] is 0.825.
The result for `COc1ccc(CNc2nc(N3CCC[C@H]3CO)ncc2C(=O)NCc2ncccn2)cc1Cl` [Avanafil] reads 0.905; that for `CCN(CC)C(=O)[C@@]1(c2ccccc2)C[C@H]1CN.Cl` [Milnacipran ((1S-cis) hydrochloride)], 0.856.
As to `CS(=O)(=O)c1ccc(C(=O)Nc2ccc(Cl)c(-c3ccccn3)c2)c(Cl)c1` [Vismodegib], the bioluminescence stood at 0.63.
The result for `C[C@@H]1C[C@H]2[C@@H]3CCC4=CC(=O)C=C[C@]4(C)[C@@]3(F)[C@@H](O)C[C@]2(C)[C@@]1(O)C(=O)CO` [Dexamethasone] reads 0.763; that for `O=C(O)c1cccnc1` [Niacin], 0.772.
The result for `CNCCC(Oc1ccc(C(F)(F)F)cc1)c1ccccc1.Cl` (stereo not given) [Fluoxetine hydrochloride] reads 0.929.
The figure for `CC(C)Oc1ccc(-c2nc(-c3cccc4c3CC[C@@H]4NCCO)no2)cc1C#N` [Ozanimod] is 0.725; for `CCN(CC)CCNC(=O)c1cc(Cl)c(N)cc1OC` [5-Chloro-2-methoxyprocainamide] it is 1.1; for `CCN(CC)CC#CCOC(=O)C(O)(c1ccccc1)C1CCCCC1` (stereo not given) [Oxybutynin] it is 0.449.
Regarding `CN(C)CCC[C@@]1(c2ccc(F)cc2)OCc2cc(C#N)ccc21.O=C(O)C(=O)O` [Escitalopram Oxalate], the bioluminescence was determined as 1.52.
The result for `CO/N=C(\C(=O)N[C@@H]1C(=O)N2C(C(=O)[O-])=C(C[N+]3(C)CCCC3)CS[C@H]12)c1csc(N)n1.Cl.Cl.O` [Cefepime Dihydrochloride Monohydrate] reads 1.05; that for `COc1cc(C(=O)NCc2ccc(OCCN(C)C)cc2)cc(OC)c1OC.Cl` [Trimethobenzamide hydrochloride], 1.11; that for `C#CCN[C@@H]1CCc2ccccc21.CS(=O)(=O)O` [Rasagiline Mesylate], 0.604.
The result for `NC(=O)OCC(COC(N)=O)c1ccccc1` [Felbamate] reads 0.699; that for `Nc1cccc2c1CN(C1CCC(=O)NC1=O)C2=O` (stereo not given) [Lenalidomide], 2.02; that for `CO/N=C(\C(=O)N[C@@H]1C(=O)N2C(C(=O)[O-])=C(COC(C)=O)CS[C@H]12)c1csc(N)n1.[Na+]` [Cefotaxime sodium], 0.745.
The result for `Cc1ccc(C(=O)c2cc(O)c(O)c([N+](=O)[O-])c2)cc1` [Tolcapone] reads 1.1; that for `CCCC(CCC)C(=O)[O-].[Na+]` [Valproic acid sodium salt], 1.11.
As to `CCOC(=O)C1=C(C)NC(C)=C(C(=O)OC)C1c1cccc(Cl)c1Cl` (stereo not given) [Felodipine], the bioluminescence was found to be 1.06.
For `CN[C@H](CC(C)C)C(=O)N[C@H]1C(=O)N[C@@H](CC(N)=O)C(=O)N[C@H]2C(=O)N[C@H]3C(=O)N[C@H](C(=O)N[C@H](C(=O)O)c4cc(O)cc(O)c4-c4cc3ccc4O)[C@H](O)c3ccc(c(Cl)c3)Oc3cc2cc(c3O[C@@H]2O[C@H](CO)[C@@H](O)[C@H](O)[C@H]2O[C@H]2C[C@](C)(N)[C@H](O)[C@H](C)O2)Oc2ccc(cc2Cl)[C@H]1O` [Vancomycin], the bioluminescence is 1.48.
The figure for `CC1COc2c(N3CCN(C)CC3)c(F)cc3c(=O)c(C(=O)O)cn1c23` (stereo not given) [Ofloxacin] is 1.08.

(Values after the supplement of paper PMC10811239.)
